Results filed as inconclusive are left out. Entries that show only a call come without a potency. Calls of active or inactive are those of the source. Unless noted, the call rests on the fitted dose curve; in most records, active means well fitted curve in the direction sought with a large enough effect; inconclusive means small, poorly fitted or top-dose-only effect, or another doubt; inactive means no such curve, though single readings can be large; an effect the other way counts as inactive or inconclusive.
Tests used:
[1] = molecular target: Cytochrome P450 3A4 (Homo sapiens) (UniProt P08684); assay: qHTS Assay for Inhibitors and Substrates of Cytochrome P450 3A4 (AID 884); further: nearly all actives have a fitted effect of over 50% in size; further: potency means the concentration at half of the fitted maximal effect
Cytochrome P450 3A4 (Homo sapiens), sequence (P08684 whole entry, looked up): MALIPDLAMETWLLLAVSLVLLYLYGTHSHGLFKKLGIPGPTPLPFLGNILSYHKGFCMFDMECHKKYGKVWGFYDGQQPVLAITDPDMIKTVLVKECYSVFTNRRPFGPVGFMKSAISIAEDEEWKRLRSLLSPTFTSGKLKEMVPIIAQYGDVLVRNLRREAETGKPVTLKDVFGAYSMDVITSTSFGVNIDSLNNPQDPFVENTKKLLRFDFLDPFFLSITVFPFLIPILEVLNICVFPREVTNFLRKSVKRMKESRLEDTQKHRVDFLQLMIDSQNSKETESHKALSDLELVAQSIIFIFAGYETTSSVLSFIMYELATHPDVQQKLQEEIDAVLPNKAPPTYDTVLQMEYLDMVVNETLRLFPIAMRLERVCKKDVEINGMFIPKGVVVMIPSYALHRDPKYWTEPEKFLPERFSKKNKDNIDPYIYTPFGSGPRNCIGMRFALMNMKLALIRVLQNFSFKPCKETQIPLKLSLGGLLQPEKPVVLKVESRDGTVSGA
Outline: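 20 nM human CYP3A4 with 25 uM Luciferin-PPXE (at KM) in 200 mM KPO4, preincubated 10 min with compound; NADPH regeneration started a 60 min RT reaction. Luciferin detected by luminescence, normalized to 57 uM ketoconazole as full inhibition.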

[2] = Confirmation and Secondary Assay for Modulators of Hemoglobin Beta Chain Splicing at IVS2 654 locus (AID 910);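 further: HeLa cells stably carrying EGFP split by mutant beta-globin IVS2-654 intron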
Outline: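 Readout: per-well total peak green fluorescence (488 nm ex, 500–520 nm em) from objects 5–250 µm, reflecting correct splicing of an EGFP-654 reporter. Compounds were applied for 2 days at 37 °C to overnight-plated HeLa EGFP-654 cells; controls were DMSO and 500 nM IVS2-654 PNA.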

[3] = Confirmation and Secondary Assay for Modulators of Hemoglobin Beta Chain Splicing at IVS2 705 locus (AID 930);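 further: HeLa cells stably expressing the EGFP-705 splicing reporter; GFP fluorescence per well restored by corrected splicing of the IVS2-705 intron in EGFP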
Outline: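 HeLa cells stably carrying EGFP interrupted by mutant beta-globin intron 2 (IVS2-705) treated 2 days at 37C with compound; 500 nM antisense PNA as control. Correct splicing read as total peak GFP intensity per well by laser-scanning cytometry.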

[4] = qHTS Assay for Lipid Storage Modulators (AID 1519; calls by dose curve); conditions: Drosophila S3 cells, BODIPY lipid droplet/cell ratio, laser cytometry, cells loaded with oleic acid
Outline: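 Cells seeded at 5,000 per well were treated with compounds over a concentration series and loaded with oleic acid (400 uM, as added). Lipid droplet fluorescence (488 nm excitation, 500-530 nm channel) was read by laser-scanning cytometry and normalized to 20 uM Triacsin C.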

[5] = molecular target: Ubiquitin carboxyl-terminal hydrolase 1 (Homo sapiens) (UniProt O94782); assay: Inhibitors of USP1/UAF1: Pilot qHTS (AID 504865); further: nearly all actives have a fitted effect of over 35% in size; further: potency means the concentration at half of the fitted maximal effect;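 on activity change, negative = inhibition: rhodamine fluorescence freed from ubiquitin-rhodamine substrate followed over time; top concentration of the series differs between compounds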
Ubiquitin carboxyl-terminal hydrolase 1 (Homo sapiens), sequence (O94782 whole entry, looked up): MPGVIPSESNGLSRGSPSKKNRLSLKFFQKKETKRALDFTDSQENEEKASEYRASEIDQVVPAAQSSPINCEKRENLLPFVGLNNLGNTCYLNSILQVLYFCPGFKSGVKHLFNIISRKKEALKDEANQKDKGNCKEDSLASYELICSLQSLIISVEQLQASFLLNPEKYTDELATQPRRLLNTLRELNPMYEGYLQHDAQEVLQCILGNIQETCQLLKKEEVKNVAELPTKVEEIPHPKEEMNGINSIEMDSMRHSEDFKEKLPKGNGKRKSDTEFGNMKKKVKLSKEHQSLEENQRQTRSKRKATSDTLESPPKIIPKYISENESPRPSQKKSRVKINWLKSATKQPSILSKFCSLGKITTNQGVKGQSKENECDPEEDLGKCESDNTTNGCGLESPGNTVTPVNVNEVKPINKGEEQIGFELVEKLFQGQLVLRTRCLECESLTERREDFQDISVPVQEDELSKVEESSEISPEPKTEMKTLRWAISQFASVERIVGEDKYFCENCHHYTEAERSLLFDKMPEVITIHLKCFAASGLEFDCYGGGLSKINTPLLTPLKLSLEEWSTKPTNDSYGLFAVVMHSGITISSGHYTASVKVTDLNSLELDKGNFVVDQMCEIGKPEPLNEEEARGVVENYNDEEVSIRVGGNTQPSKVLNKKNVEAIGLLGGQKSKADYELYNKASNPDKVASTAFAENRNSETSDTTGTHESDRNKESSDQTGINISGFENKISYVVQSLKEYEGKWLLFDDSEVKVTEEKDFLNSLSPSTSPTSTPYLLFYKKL
Outline: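 1nM USP1/UAF1 + cpd, 15 min RT; start w/ Ub-Rho 150nM final; kinetic FL 480/540 nm, 6 reads q60 s. Buffer 50mM HEPES pH 7.8, 0.5mM EDTA, 1mM TCEP, 0.01% Tween-20, 0.1 mg/ml BSA.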

[6] = molecular target: Cytochrome P450 3A4 (Homo sapiens) (UniProt P08684); assay: qHTS Assay for Activators of Cytochrome P450 3A4 (AID 885); further: nearly all actives have a fitted effect of over 65% in size
Outline: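 Signal was normalized against complete inhibition by 57 uM ketoconazole. The reaction used 20nM CYP3A4 with 25uM Luciferin-PPXE, 10-min compound preincubation and a 60-min NADPH-supported step at RT.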

[7] = measured here: cell count channel max response
[8] = measured here: lipid channel max response

SMILES	Potency [1]	Potency [2]	Potency [3]	activity change, negative = inhibition ([4]; at 57.5 µM (top of the series))	max response [4, 7] [%]	max response [4, 8] [%]	Potency [5]	Potency [6]	activity change, negative = inhibition ([4]; at 25.7 µM (top of the series))
CCC(C)C(=O)c1c(O)c(C)c2oc3c(C)c(O)c(C(=O)C(C)CC)c(O)c3c2c1O (stereo unspecified)	inactive	inactive	inactive	-5.67% (inactive)	-3.74	-10.1	inactive		
CC(=O)OC1CC(OC(C)=O)[C@]2(C)C(CC(OC(C)=O)[C@]3(C)C2CC[C@@]2(C)C(c4ccoc4)C[C@H]4O[C@]432)C1(C)C (stereo partly specified)	inactive	inactive	inactive	6.91% (inactive)	9.38	19.4	inactive		
O=C1CCCC2C3CC(CN12)C1CCCCN1C3 (stereo unspecified)	inactive	inactive	inactive	6.45% (inactive)	7.08	15	inactive		
C[C@@]12CCC(=O)C[C@@H]1CC[C@@H]1[C@@H]2CC[C@]2(C)C(=O)CC[C@@H]12	inactive	inactive	inactive	6.14% (inactive)	2.79	10.6	inactive		
O=C(O)c1nn(Cc2ccc(Cl)c(Cl)c2)c2ccccc12	inactive	inactive		4.27% (inactive)	10.4	16.9	inactive		
COc1cc2c(cc1OC)[C@@H]1C(=O)c3ccc(O)c(CC=C(C)C)c3OC1CO2 (stereo partly specified)	inactive	inactive	inactive	7.74% (inactive)	14.6	25.6	inactive		
CC1C(=O)OC2C(O)C34C5OC(=O)[C@@]3(OC3OC(=O)[C@H](O)[C@]34C(C(C)(C)C)C5O)[C@]12O (stereo partly specified)	inactive	inactive	inactive	0.291% (inactive)	13.6	14.3	inactive		
CC1(C)C(O)CC(O)[C@]2(C)C1CC(=O)[C@]1(C)C2CC[C@@]2(C)C(c3ccoc3)OC(=O)C3OC321 (stereo partly specified)	6.31 µM (active)	inactive		-5.65% (inactive)	17	11.8	inactive		
COC1C(O)C(C)O[C@H](OC2CC[C@@]3(C=O)C4CC[C@]5(C)C(C6=CC(=O)OC6)CC[C@@]5(O)C4CC[C@@H]3C2)C1O (stereo partly specified)	inactive	inactive	inactive	3.31% (inactive)	21.5	24.5	inactive		
CC(=O)OC1CCC23C(=O)OC45CCC(C6=CC(=O)OC6)C4(C)CCC2C5CCC3(O)C1 (stereo unspecified)	inactive	inactive	inactive	-4.87% (inactive)	6.6	2.69	inactive		
CC(N)[C@@H](O)c1ccccc1 (stereo partly specified)	inactive	inactive	inactive	6.04% (inactive)	11.6	28.2	inactive		
CC(=O)OC1CC[C@]2(C)C(CCC3C2CC[C@]2(C)C(C4=CC(=O)OC4)C(OC(C)=O)CC32O)C1 (stereo partly specified)	inactive	inactive	inactive	6.45% (inactive)	1.24	14.6	inactive		
CC(=O)C1CCC2C3CCC4CC(O)CCC4(C)C3CC(O)C12C (stereo unspecified)	inactive	inactive	inactive	-2.59% (inactive)	3.25	2.61	inactive		
CNC(Cc1c[nH]c2ccccc12)C(=O)O (stereo unspecified)	inactive	inactive	inactive	4.43% (inactive)	11.7	20.5	inactive		
CC1C(=O)OC2CCN3CC=C(COC(=O)[C@](C)(O)[C@]1(C)O)C23 (stereo partly specified)	inactive	inactive	inactive	5.81% (inactive)	-2.74	4.32	inactive		
CC1O[C@@H](OC2CC(O)[C@@]3(CO)C4C(O)C[C@@]5(C)C(C6=CC(=O)OC6)CC[C@]5(O)C4CC[C@]3(O)C2)C(O)C(O)C1O (stereo partly specified)	inactive	inactive	inactive	3.6% (inactive)	6.17	13.6	inactive		
CC1C(=O)OC2O[C@]3(C)CC[C@H]4C(C)CCC1[C@]24OO3 (stereo partly specified)		inactive		8.3% (inactive)	8.98	23.7	inactive		
CCC1CN2CCC1CC2C(O)c1ccnc2ccc(OC)cc12 (stereo unspecified)	inactive	inactive	inactive	6.54% (inactive)	2.56	12.3	inactive		
COC(=O)COc1cc(Cl)c(Cl)cc1Cl	inactive	inactive	inactive	2.27% (inactive)	13.1	15.5	inactive		
O=C1NC(=O)C(=O)C(=O)N1	inactive	inactive	inactive	2.7% (inactive)	15	19.9	89.1 µM (active)		
O=C(O)CCC1NCC2CC1CN1CCCCC21 (stereo unspecified)	inactive	inactive	inactive	2.61% (inactive)	3.62	5.45	inactive		
N#C/C(=C\c1ccc(O)cc1)C(=O)O		inactive	inactive	4.55% (inactive)	8.92	15.9	inactive	inactive	
COc1c2c(cc3c1OCO3)C13C=CC(OC)CC1N(C2)CC3O (stereo unspecified)		inactive	inactive	11.5% (inactive)	12.8	26.7	inactive	inactive	

SMILES	Potency [1]	Potency [2]	Potency [3]	activity change, negative = inhibition ([4]; at 57.5 µM (top of the series))	max response [4, 7] [%]	max response [4, 8] [%]	Potency [5]	Potency [6]	activity change, negative = inhibition ([4]; at 25.7 µM (top of the series))
O=C(CC[N+](=O)[O-])OCC1OC(O)C(OC(=O)CC[N+](=O)[O-])[C@@H](OC(=O)CC[N+](=O)[O-])C1OC(=O)CC[N+](=O)[O-] (stereo partly specified)	inactive	inactive	inactive	3.27% (inactive)	13	17.5	inactive		
CCCCC/C=C\C/C=C\C/C=C\C/C=C\CCCC(=O)O				-9.9% (inactive)	20.2	8.84	50.1 µM (active)	inactive	
C/C=C(/C)C(=O)OC1CC[C@]2(C)C3CCC4[C@]5(O)CC(O)[C@]6(O)C(CN7CC(C)CCC7[C@]6(C)O)[C@]5(O)C[C@@]42O[C@]13O (stereo partly specified)	inactive	inactive	inactive	5.46% (inactive)	6.5	12.3	inactive		
CC1CC[C@]2(NC1)OC1CC3C4CC=C5CC(O)CC[C@@]5(C)C4CC[C@]3(C)C1C2C (stereo partly specified)	inactive	inactive	inactive	2.46% (inactive)	14.9	22.2	inactive		
COC1=CC23CCCN2CCc2cc4c(cc2C3C1O)OCO4 (stereo unspecified)	31.6 µM (active)	inactive	inactive	15.3% (inactive)	26.5	52.2	inactive		
CC1/C=C/C=C/CC/C=C/C=C/C=C/C=C/C(OC2OC(C)C(O)C(N)C2O)CC2O[C@](O)(CC(O)C(O)CCC(O)CC(O)CC(O)CC(=O)OC(C)C(C)C1O)CC(O)C2C(=O)O (stereo partly specified)		inactive	inactive	9.08% (inactive)	17	32	inactive		
FC(F)(F)c1cccc(N2CCNCC2)c1	inactive	inactive	inactive	4.68% (inactive)	-7.45	-3.82	inactive		
COc1ccc2c(c1)[C@@]13CCCCC1[C@@H](C2)N(C)CC3 (stereo partly specified)		inactive	inactive	7.37% (inactive)	4.27	15.7	inactive		
C[C@@]12CCC(Cl)C[C@H]1CCC1C2CC[C@]2(C)C(=O)CCC12 (stereo partly specified)	inactive	inactive	inactive	8.24% (inactive)	9.07	21.6	inactive		
CC1(C)C(O)CC(O)[C@]2(C)C1CC(O)[C@]1(C)C2CC[C@@]2(C)C(c3ccoc3)CC3OC312 (stereo partly specified)		inactive		-10.5% (inactive)	-11.5	-19.8	inactive	inactive	
COc1c(CC=C(C)C)c2c(c3oc(=O)c(-c4ccc(O)cc4)c(O)c13)C=CC(C)(C)O2		inactive		3.02% (inactive)	14.5	15.5	79.4 µM (active)	inactive	
CC1=C2C3OC(=O)C(C)C3CC[C@@]2(C)C=CC1=O (stereo partly specified)		inactive	inactive	1.14% (inactive)	15.1	16.8	inactive		
COc1ccc(/C=C/c2cc(O)cc(O)c2)cc1	inactive	inactive	inactive	4.7% (inactive)	1.7	6.07	inactive		
C[C@]12CCC3C(C=CC4=CC(=O)CC[C@]43C)C1CC[C@]2(O)CCC(=O)O (stereo partly specified)	inactive	inactive	inactive	1.44% (inactive)	28.8	34.1	inactive		
CC1(C)C(O)CC(=O)[C@]2(C)C1CC(=O)[C@]1(C)C2CC[C@@]2(C)C(c3ccoc3)OC(=O)C3O[C@@]321 (stereo partly specified)		inactive	inactive	-3.35% (inactive)	16.1	14.7	inactive	inactive	
CCC(N)C(O)c1ccc(O)c(O)c1 (stereo unspecified)	inactive	inactive	inactive	5.92% (inactive)	7.01	16.7	inactive		
CCC(C)C(=O)OC1C(O)C2C(CN3CC(C)CCC3[C@]2(C)O)C2C[C@]34O[C@@]5(O)C(OC(=O)C(C)(O)CC)CCC3(C)C5C(OC(C)=O)C(OC(C)=O)C4[C@@]21O (stereo partly specified)	inactive	inactive	inactive	3.69% (inactive)	17.1	25.4	inactive		
Oc1ccc2c3c1OC1C(O)CC[C@]4(O)C(C2)N(CC2CCC2)CC[C@]314 (stereo partly specified)		inactive	inactive	-5.68% (inactive)	13.5	9.11	inactive		
CNC(=O)Oc1ccc2c(c1)[C@@]1(C)CCN(C)[C@@H]1N2C					-3.51	-6.16	inactive		-1.12% (inactive)
COc1cc2c3cc1Oc1c(OC)c(OC)cc4c1C(Cc1cccc(c1)Oc1ccc(c(O)c1)CC3N(C)CC2)N(C)CC4 (stereo unspecified)	inactive	inactive	inactive	6.04% (inactive)	15.8	22.7	inactive		
Nc1ncn[nH]1		inactive	inactive	11.2% (inactive)	9.75	23.5	inactive	inactive	
CNC(C)[C@H](O)c1ccccc1 (stereo partly specified)		inactive	inactive	9.2% (inactive)	21.5	37.3	inactive		
COc1cc2c(c(OC)c1OC)-c1ccc(O)c(=O)cc1C(NC(C)=O)CC2 (stereo unspecified)	inactive	inactive	inactive	7.7% (inactive)	16.6	36.3	inactive		

Reference: PubChem BioAssay (NCATS)
